Molecules are shown by their SMILES. “And” between values parts separate entries of the source, which are not always exact repeats. Equal entries are not always repeated. Screen size: about 480,000 compounds; about 740 (0.15%) were called active. Rule as the data show it: active = activity change below about -30%; inconclusive = mostly about -25% to -30%; inactive = weaker than that. Many of the other results were omitted from the sample, so actives are more common in it than they were. Where a structure was tested more than once in an assay, its records may differ in their call.

In this assay the target is L-lactate dehydrogenase A chain (Homo sapiens) (UniProt P00338). In words: qHTS assay for inhibitors of human lactate dehydrogenase.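 Also: values are at about 110 or 230 µM; plate controls were DMSO wells for no effect and wells without enzyme for full effect.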 The conditions noted are these: purified LDHA, NADH/diaphorase-resazurin fluorescence; stronger effect = lower value. The essentials: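 Enzyme activity of human lactate dehydrogenase 5 (2 nM; 0.06 mM NADH, 0.2 mM pyruvate, 5 min, RT) is measured via a resazurin/diaphorase fluorescence readout of residual NADH.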
On the technique in general: In qHTS, concentration-response curves come from the screen itself.
Consider `COc1cccc(/C=N/NC(=O)c2[nH]nc3c2CCc2ccccc2-3)c1O`, for which the activity change was -78.6% (active). Turning to `Cc1cc(C)n2ncc(-c3noc(C(=O)NC4CCCC4)n3)c2n1`, the activity change is -0.0013% (inactive).

Take `O=C(CN1CCN(CC(=O)c2c[nH]c3ccccc23)CC1)NC1CC1`: the activity change was 0.902% (inactive). Under `O=C(O)c1cc(NC(=O)c2ccc(Cl)s2)cc(C(=O)O)c1` stands -9.52% (inactive). Turning to `Cc1ccccc1NC(=O)Cc1nnc(SCC(=O)c2ccc(C#N)cc2)n1C`, the activity change is 2.1% (inactive).

As to `O=C(c1ccc[nH]1)c1cc2cc(Br)ccc2o1`, the activity change was -2.8% (inactive). For `Oc1ccc2ccccc2c1C=NCCc1ccccc1`, the activity change was 43.7% (inactive).

With `CC(NC(=O)c1nccnc1N)c1ccco1` (centres undefined), the activity change is -5.25% (inactive). As to `COc1ccc(-c2nn3c(-c4ccc(OC)cc4)nnc3c3ccccc23)cc1`, the activity change was -7.99% (inactive). With `CCCCn1c(=O)[nH]c(=O)c2c1nc(COC(=O)C1(C#N)CCCC1)n2C`, the activity change is -5.02% (inactive). Regarding `CC(C)(C)c1ccc(-c2nnc(SCC(=O)NC(=O)NC3CCCC3)n2Cc2ccco2)cc1`, the activity change was 9.16% (inactive).

Regarding `c1ccc(-c2nc(-c3ccc4c(c3)OCCCO4)cs2)nc1`, the activity change was 5.7% (inactive).

For `COc1ccc(-c2nc(=N)sn2-c2ccccc2)cc1`, the activity change is -63.7% (active).

Turning to `Clc1cc(Cl)c(N/N=C/c2ccc(Br)cc2)c(Cl)c1`, the activity change is 1.46% (inactive). In the case of `Cc1cc(OC(=O)c2c(Cl)cccc2Cl)nc(C)n1` it was -6.35% (inactive); in that of `Cn1c(SCC(=O)Nc2cccc(F)c2)nc2c(=O)[nH]cnc21`, 11% (inactive); in that of `CCN(CC)S(=O)(=O)c1ccc(N2CCCC2)c(NS(=O)(=O)c2cccs2)c1`, -11.2% (inactive).

For `CC/C(=C(/c1ccccc1)c1ccc(OCC[N+](C)(C)C)cc1)c1ccccc1`, the activity change was -30.9% (active).

As for `Cc1n[nH]c(=O)nc1N/N=C/c1cccs1`, the activity change is 10.4% (inactive).

Take `c1ccc(Oc2ncnc3scc(-c4ccc(-c5ccccc5)cc4)c23)cc1`: the activity change was 2.38% (inactive). For `Cc1ccc(NC(=O)C2=Cc3sc4c(c3CS2)CCCC4)c(C)c1`, the activity change was 4.96% (inactive). Under `CC(=O)Nc1cccc(NC(=O)c2cnn(-c3ccccc3F)c2C(F)(F)F)c1C` stands 9.39% (inactive). In the case of `O=C(O)CCC(=O)O` it was 0.526% (inactive). In the case of `Cc1ccc(CN2C(=O)SC(Nc3ccccc3)C2=O)cc1` (centres undefined) it was -3.19% (inactive); in that of `COc1ccc2oc(=O)c(S(=O)(=O)N3CCCCCC3)cc2c1`, -6.37% (inactive); in that of `O=C(COc1ccccc1C(=O)Nc1ccccc1)NC1CC1`, 2.72% (inactive). As to `CC1=C(C(=O)Nc2cccc(C)c2C)C(c2ccc(C)cc2)NC(=O)N1` (centres undefined), the activity change was -9.14% (inactive). Regarding `CCOc1ccccc1N(CC)C(=O)Cc1noc2ccccc12`, the activity change was 1.93% (inactive). Under `COC(=O)c1ccc(C2C(C#N)=C(N)Oc3c2ccc2ccccc32)cc1` (centres undefined) stands -5.14% (inactive); under `COc1ccc(-c2c(C)c3cc(OS(=O)(=O)c4ccc(F)cc4)ccc3oc2=O)cc1OC`, 1.58% (inactive). For the molecule `O=C(Cc1c[nH]c2ccccc12)Nc1cc(F)cc(F)c1`, the activity change is 0.607% (inactive).

Consider `CCOc1ccccc1NC(=O)Cc1c(C)[nH]n(-c2nc(-c3ccccc3)cs2)c1=O`, for which the activity change was -42.8% (active). Under `CC(C)Cn1nc(C(=O)NCc2ccccc2F)c2ccccc2c1=O` stands 8.3% (inactive). In the case of `O=c1[nH]c(=O)n(Cc2ccco2)c2c1C(C(F)(F)F)(C(F)(F)F)N=C(c1ccco1)N2` it was -12.6% (inactive); in that of `O=C(O)C1CCN(c2ccc3nnc(C(F)(F)F)n3n2)CC1`, -1.19% (inactive). Take `CCOC(=O)/C=C/c1cc(C(=O)OCC)c(/C=C/C(=O)OCC)cc1C(=O)OCC`: the activity change was -12.2% (inactive). Under `Cc1ccccc1CC(=O)Nc1ccc(N2CCOCC2)c(Cl)c1` stands -4.8% (inactive). On to `Cn1ccnc1Sc1nc2c(c(=O)n(C)c(=O)n2C)n1Cc1ccc(F)cc1`, for which the activity change is 1.87% (inactive).

As to `COc1ccc(OCCOC(=O)c2nn(C)c(=O)c3ccccc23)cc1`, the activity change is 0.361% (inactive). Consider `CC(=O)NC(Cc1c[nH]c2ccccc12)C(=O)N1CCC1` (centres undefined), for which the activity change is -6.31% (inactive). Under `CCOC(=O)C1=C(CN2CCN(C(=O)OC(C)(C)C)CC2)NC(=O)NC1c1ccccc1OCC` (centres undefined) stands -21.6% (inactive); under `CCc1nc2nc(C)cc(Nc3ccc(F)c(Cl)c3)n2n1`, -6.31% (inactive); under `COc1ccccc1OCCCCCCN1CCN(C)CC1`, -2.1% (inactive). In the case of `O=[N+]([O-])c1cc(S(=O)(=O)Nc2cccc(Cl)c2)ccc1N=Nc1c(O)[nH]c2ccccc12` it was -42.1% (active). `Cc1cccc(N2CCN(Cc3ncc(-c4ccc(Cl)cc4)o3)CC2)c1`: the activity change was 6.83% (inactive). For `Cc1ccc(-c2ccccc2N)cc1`, the activity change is -2.5% (inactive). Take `O=C(NC1(C(F)(F)F)C(=O)Nc2c1c(=O)[nH]c(=O)n2Cc1ccco1)c1ccco1` (centres undefined): the activity change was -33.9% (active). For the molecule `O=C(CCc1ncc(-c2ccccc2F)o1)NCc1ccc2c(c1)OCO2`, the activity change is 9.36% (inactive). Consider `COc1ccc(Nc2ccccc2)cc1`, for which the activity change was 15% (inactive). In the case of `Cc1ccc(NC(=O)C(Sc2nnnn2C2CCCC2)c2ccccc2)cc1` (centres undefined) it was 11.6% (inactive); in that of `O=C(CCn1ccccc1=O)Nc1ccc(Cl)cc1Cl`, 11.9% (inactive). Turning to `O=C(COc1ccccc1F)OCc1cc(=O)n2nc(C3CCCCC3)sc2n1`, the activity change is -0.186% (inactive) and -35% (active). Under `C=CCOc1ccc(NC(C)=O)cc1` stands 8.6% (inactive); under `O=[N+]([O-])c1cc(S(=O)(=O)Nc2ccc(Cl)cc2)ccc1N/N=C/c1ccccc1C(F)(F)F`, 3.88% (inactive). Under `CCCn1nc(C(=O)Nc2ccc(OC)c(NC(C)=O)c2)c2ccccc2c1=O` stands -2.1% (inactive); under `O=S(=O)(Cc1nnnn1-c1ccccc1)c1ccccc1`, 0.923% (inactive) and -41.4% (active); under `CCNC(=O)CN1CCN(C(C(=O)O)c2c[nH]c3ccc(OCc4ccccc4)cc23)CC1` (centres undefined), -6.48% (inactive).

For `COc1ccc(OC)c(C2C(C#N)=C(N)Oc3cc(O)ccc32)c1` (centres undefined), the activity change was 6.17% (inactive). Under `CC(=O)c1ccc(S(=O)(=O)NCc2nnnn2-c2ccccc2)cc1` stands -5.01% (inactive); under `Cn1c(/C(C#N)=C2/CCCCCN2)nc2ccccc21`, 1.28% (inactive).

`CN1CCN(CCC2(Cc3ccccc3)CCOC(C)(C)C2)CC1` (centres undefined): the activity change is -4.19% (inactive). In the case of `CCOC(=O)c1c(C)[nH]c(C(=O)COc2cc(Cl)ccc2Cl)c1C` it was -3.64% (inactive). Regarding `COc1ccc(-c2cc(C(=O)O)c3cc(C)ccc3n2)cc1OC`, the activity change was 6.4% (inactive). Consider `O=C(NCc1ccco1)NNc1nc2c(-c3ccccc3)nnn2c2ccccc12`, for which the activity change was 0.688% (inactive). For the molecule `Cc1ccccc1CSc1nc(=O)c2c(n1C)NC(=O)CC2c1ccc(OCC(N)=O)cc1` (centres undefined), the activity change is 2.91% (inactive). In the case of `CCn1c(SCC(=O)NCC(F)(F)F)nnc1-c1ccncc1` it was -0.908% (inactive). On to `N#Cc1cc(NCC(=O)N2CCNC2=O)ccc1Cl`, for which the activity change is -31.1% (active).

On to `Cc1cc(/C=C(/C#N)c2nc3ccccc3n2C)cc(C)c1O`, for which the activity change was -32.2% (active). Under `COc1ccc(C(=O)Nc2oc3ccc(Cl)cc3c(=O)c2-c2ccc3c(c2)OCO3)cc1` stands -4.91% (inactive); under `Cc1ccc(-c2nc(CS(=O)CC(=O)Nc3ccc(C)c(C)c3)cs2)cc1` (centres undefined), 0.528% (inactive); under `COc1ccc(Oc2c(C)oc3cc(OCC(=O)N4CCC(C(N)=O)CC4)ccc3c2=O)cc1`, -1.42% (inactive).

For the molecule `CC1CCN(C(=O)C(C)n2cnc3c2c(=O)n(C)c(=O)n3C)CC1` (centres undefined), the activity change is 1.51% (inactive). With `C/C(=N\NC(=O)c1ccc(C(C)(C)C)cc1)C(C)C`, the activity change was 11.2% (inactive).

Regarding `CN(Cc1ccc(OC(F)F)cc1)C(=O)c1nn(Cc2ccccc2)c(=O)c2ccccc12`, the activity change is 13.3% (inactive). Under `Cc1nc2cc(NC(=O)COc3ccccc3C(C)(C)C)ccc2o1` stands 3.35% (inactive); under `FC(F)(F)c1ccc(Cl)c(N/N=C/c2c(Cl)cccc2Cl)c1`, -0.292% (inactive); under `CC(=O)c1c(C)[nH]c(C)c1C`, -0.832% (inactive). Turning to `Cc1nc2cc(NC(C)C(=O)Nc3ccccc3Cl)ccc2o1` (centres undefined), the activity change is -7.75% (inactive).

On to `Cc1cc(C)c(/C=N/NC(=O)c2ccccc2)c(C)c1`, for which the activity change is 4.2% (inactive).

As to `COc1cc(Cl)c(C)cc1NC(=O)C(C)N1CCN(CCc2ccccc2)CC1` (centres undefined), the activity change was -11.8% (inactive). In the case of `c1ccc(Oc2ccc(CNc3ncccn3)cn2)cc1` it was -10.1% (inactive); in that of `Cc1cc(Nc2cccc(Cl)c2)n2nc(Cc3ccccc3)nc2n1`, -15% (inactive); in that of `Cc1ccc(C)c(-n2c3c(cc(C#N)c2=O)C(=O)CC(c2ccccc2)C3)c1` (centres undefined), -0.429% (inactive). Turning to `O=S(=O)(c1ccc2c(c1)OCCO2)c1nc(-c2cccc(Cl)c2)oc1N1CCOCC1`, the activity change is -9.35% (inactive). On to `O=C(NN=Cc1ccccc1O)NN=Cc1ccccc1O`, for which the activity change is -72% (active). In the case of `COc1ccc(-c2csc(-c3cc4c([nH]c3=O)CC(c3ccco3)CC4=O)n2)cc1F` (centres undefined), the activity change was 6.35% (inactive). Under `COc1cc(CN2C(=O)C(=O)c3cccc(C)c32)ccc1OCCC(C)C` stands 5.04% (inactive); under `O=C(O)CCC(=O)Nc1ccc2c(C(C(=O)O)N3CCN(c4ccccc4)CC3)c[nH]c2c1` (centres undefined), -5.22% (inactive). In the case of `CCCn1c(N2CCN(C(=O)c3cccc(OC)c3)CC2)nc2sc3c(c2c1=O)CCCC3` it was -1.23% (inactive); in that of `CC(=O)Nc1ccc(S(=O)(=O)NC2(C(F)(F)F)C(=O)Nc3c2c(=O)[nH]c(=O)n3Cc2ccccc2)cc1` (centres undefined), -3.74% (inactive); in that of `N#C/C(=C/c1ccccc1)c1ccc(C(F)(F)F)cn1`, -3.61% (inactive). Under `Fc1ccc(-n2c(Cc3ccccc3)nnc2SCc2ccc(Br)cc2)cc1` stands 11.5% (inactive); under `CC1CCC(C(C)C)C(NC(=O)c2ccccc2)C1` (centres undefined), 0.148% (inactive).

Take `CCn1c(SCc2ccc(F)cc2Cl)nnc1-c1ccccn1`: the activity change is -9.31% (inactive).

The record behind these values is PubChem BioAssay AID1347041 (National Center for Advancing Translational Sciences (NCATS), 2019).
